Among the test systems are NCI-H23 lung; NCI-H226 lung; NCI-H322M lung; HOP-62 NSCLC; NCI-H460 lung; HOP-92 NSCLC; NCI-H522 lung; A549/ATCC NSCLC; 786-0 renal; COLO 205 colon; DU-145 prostate; K-562 leukemia; MALME-3M melanoma; MDA-MB-231 breast; RXF 393 renal; SF-268 CNS; SF-295 CNS; SF-539 CNS; UACC-257 melanoma; M14 melanoma.
Common to all, as to assay: NCI-60 one-dose screen, 48 h (100 = growth as untreated, 0 = no growth, -100 = all killed)
Common to all, as to settings: 10 µM unless noted

Each structure is given as a SMILES string. About 83,000 compounds went through this panel and 20% of them were active in at least one assay; those are over-represented in the sample as a whole.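 Activity criterion: percent growth below 10, measured after cells in 96-well plates were exposed to a single compound concentration for 48 hours.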 A number with no mark means an inactive call. Calls of active or inactive are those of the source.

For `COc1ccc(C/C(C)=C(/c2ccc(OCCN3CCCCCC3)cc2)c2ccc(OC(=O)NCc3ccccc3)cc2)cc1`, the growth in the experiment on NCI-H23 lung is 86.4%; in the experiment with NCI-H226 lung, 101%; in the experiment on NCI-H322M lung, 93.2%; with HOP-62 NSCLC it was 91.1%; in the experiment with NCI-H460 lung, 70.7%; with HOP-92 NSCLC, 56%. Also, the growth in the experiment with NCI-H522 lung is 75.2%; in the experiment with A549/ATCC NSCLC, 77%; in the experiment on 786-0 renal it was 83.5%; in the experiment with COLO 205 colon, 85.7%; with DU-145 prostate, 95.6%; in the experiment on K-562 leukemia it was 28%. Moreover, the growth was 95.2% in the experiment on MALME-3M melanoma; 83.9% with MDA-MB-231 breast; 84% in the experiment with RXF 393 renal; 88.4% with SF-268 CNS; 98.2% in the experiment with SF-295 CNS; 96.7% in the experiment with SF-539 CNS. Also, the figures for the growth in the experiment with UACC-257 melanoma and with M14 melanoma were 94.7% and 95.6%, respectively.

With `C=C1C(=O)O[C@H]2[C@H]1CC/C(CNC(=O)c1cc3ccccc3[nH]1)=C\CC[C@@]1(C)O[C@@H]21`, the growth with NCI-H23 lung was -42.3% (active); with NCI-H226 lung, -42.9% (active); in the experiment on NCI-H322M lung, 63.8%; with HOP-62 NSCLC, 9.39% (active); with NCI-H460 lung, -19.7% (active); in the experiment on HOP-92 NSCLC it was -51.1% (active). Further, the growth was -75.4% (active) in the experiment with NCI-H522 lung; 9.2% (active) in the experiment on A549/ATCC NSCLC; -67.3% (active) in the experiment on 786-0 renal; -83.3% (active) in the experiment on COLO 205 colon; -87.7% (active) in the experiment on DU-145 prostate; -20.6% (active) with K-562 leukemia. Besides, the growth in the experiment with MALME-3M melanoma was -28.9% (active); with MDA-MB-231 breast, -46.6% (active); with RXF 393 renal, -76% (active); in the experiment on SF-268 CNS it was -27.3% (active); in the experiment on SF-295 CNS, 42.3%; with SF-539 CNS, -77.1% (active). In addition, the growth is -49.2% (active) with UACC-257 melanoma and -57.1% (active) with M14 melanoma.

Consider `O=C(O)CCCn1c(SCc2c(Cl)cccc2Cl)nc2ccsc2c1=O`, for which the growth in the experiment on NCI-H23 lung is 33.6%; in the experiment with NCI-H226 lung it was 43.4%; in the experiment with NCI-H322M lung, 48.3%; with HOP-62 NSCLC it was 45.2%; in the experiment with NCI-H460 lung, 10.2%; with HOP-92 NSCLC, 24.5%. For the same compound, the growth in the experiment with NCI-H522 lung was -3.68% (active); in the experiment with A549/ATCC NSCLC it was 34.4%; in the experiment on 786-0 renal, 23.9%; in the experiment on COLO 205 colon, 3.82% (active); in the experiment on DU-145 prostate, 3.54% (active); in the experiment with K-562 leukemia, 9.27% (active). Besides, the growth with MALME-3M melanoma is 47.7%; with MDA-MB-231 breast, 42%; in the experiment on RXF 393 renal, -27.9% (active); with SF-268 CNS it was 39.5%; with SF-295 CNS, 14.6%; in the experiment with SF-539 CNS, -20.1% (active). Further, the growth is 68.4% with UACC-257 melanoma and -11.1% (active) in the experiment on M14 melanoma.

`C/C(=N\Nc1nc(C)cs1)c1cc2ccccc2o1`: the growth was 86.9% in the experiment with NCI-H23 lung; 76.7% with NCI-H226 lung; 93.1% with NCI-H322M lung; 63.6% in the experiment on HOP-62 NSCLC; 95.6% in the experiment on NCI-H460 lung; 87.3% with HOP-92 NSCLC. The growth was 66.3% in the experiment on NCI-H522 lung; 88% in the experiment with A549/ATCC NSCLC; 104% in the experiment with 786-0 renal; 110% in the experiment with COLO 205 colon; 107% with DU-145 prostate; 78.4% with K-562 leukemia. Moreover, the growth is 93.8% in the experiment with MALME-3M melanoma; 79.9% in the experiment on MDA-MB-231 breast; 120% with RXF 393 renal; 97.9% in the experiment with SF-268 CNS; 94.7% in the experiment on SF-295 CNS; 94.8% in the experiment with SF-539 CNS. Further, the growth was 102% in the experiment on UACC-257 melanoma and 95.4% in the experiment on M14 melanoma.

For the compound `O=C(/C=C\c1ccco1)/C=C/c1ccco1`, the growth with NCI-H23 lung was 98.6%; in the experiment on NCI-H226 lung it was 98.6%; in the experiment with NCI-H322M lung, 117%; in the experiment with HOP-62 NSCLC it was 98.1%; in the experiment with NCI-H460 lung it was 116%; in the experiment on HOP-92 NSCLC, 107%. In addition, the growth is 112% in the experiment on NCI-H522 lung; 102% in the experiment with A549/ATCC NSCLC; 110% with 786-0 renal; 106% with COLO 205 colon; 106% in the experiment with DU-145 prostate; 111% with K-562 leukemia. For the same compound, the growth in the experiment with MALME-3M melanoma was 112%; in the experiment on MDA-MB-231 breast, 93.4%; in the experiment with RXF 393 renal, 100%; with SF-268 CNS, 113%; in the experiment on SF-295 CNS it was 101%; in the experiment with SF-539 CNS, 108%. Further, the growth in the experiment with UACC-257 melanoma was 100%; in the experiment on M14 melanoma it was 105%.

As to `CCCCCCCCn1ccc2cc(NC(=O)Cn3cc(CN4CCOCC4)nn3)ccc21`, the growth in the experiment with NCI-H23 lung was 106%; in the experiment on NCI-H226 lung it was 92.3%; with NCI-H322M lung it was 96.8%; in the experiment on HOP-62 NSCLC, 113%; in the experiment with NCI-H460 lung it was 101%; in the experiment on HOP-92 NSCLC, 70.4%. Moreover, the growth is 90.4% in the experiment with NCI-H522 lung; 98.3% in the experiment with A549/ATCC NSCLC; 90.6% with 786-0 renal; 109% in the experiment on COLO 205 colon; 106% in the experiment on DU-145 prostate; 89.1% in the experiment with K-562 leukemia. Besides, the growth with MALME-3M melanoma was 100%; with MDA-MB-231 breast, 90.5%; with RXF 393 renal it was 91.9%; with SF-268 CNS, 106%; in the experiment on SF-295 CNS, 90.1%; with SF-539 CNS, 104%. The growth was 104% in the experiment on UACC-257 melanoma and 91% with M14 melanoma.

On to `COc1cc(C(=O)/C=C/c2ccc(N3CCN(C)CC3)cc2)cc(OC)c1OC`, for which the growth in the experiment with NCI-H23 lung is 90%; with NCI-H226 lung, 101%; in the experiment with NCI-H322M lung, 89.7%; in the experiment with HOP-62 NSCLC, 91.4%; with NCI-H460 lung it was 100%; with HOP-92 NSCLC it was 98.5%. Besides, the growth is 77.7% in the experiment on NCI-H522 lung; 101% with A549/ATCC NSCLC; 106% with 786-0 renal; 91.3% with COLO 205 colon; 104% with DU-145 prostate; 2.23% (active) in the experiment on K-562 leukemia. The growth in the experiment on MALME-3M melanoma is 86.3%; in the experiment on MDA-MB-231 breast, 92%; with RXF 393 renal, 107%; with SF-268 CNS, 97.9%; with SF-295 CNS, 95.2%; in the experiment with SF-539 CNS it was 96.7%. The results for the growth with UACC-257 melanoma and with M14 melanoma were 99.3% and 94.8%, respectively.

As to `COC(=O)C1=C(C(=O)Nc2cccnc2)C2OC1(C(Cc1ccccc1)Oc1ccccc1)C1OC21` (stereo not given), the growth in the experiment on NCI-H23 lung was 95.9%; with NCI-H226 lung, 88.4%; in the experiment with NCI-H322M lung, 98.4%; with HOP-62 NSCLC it was 93%; in the experiment on NCI-H460 lung, 103%; in the experiment on HOP-92 NSCLC it was -74.2% (active). For the same compound, the growth with NCI-H522 lung was -48% (active); in the experiment with A549/ATCC NSCLC, 88.8%; with 786-0 renal it was 49.7%; with COLO 205 colon, -46.9% (active); with DU-145 prostate, 72.8%; with K-562 leukemia, -48.4% (active). Further, the growth in the experiment with MALME-3M melanoma was -74.7% (active); with MDA-MB-231 breast it was 59.8%; with RXF 393 renal, 59.1%; with SF-268 CNS, 86.5%; in the experiment on SF-295 CNS, 100%; with SF-539 CNS, 72%. Further, the growth in the experiment on UACC-257 melanoma was 79.1%; in the experiment on M14 melanoma, 11.7%.

Source of the values: PubChem BioAssay (NCI).
